# Hit rate of the full screen: of about 5,500 compounds, about 2,000 (36%) were called active. Another 18% or so got no clear call; they are omitted. This is one part of the list. A number with no mark means an inactive call. No stated cut-off is given here; in the data, active means normalized growth mostly below about 0.91 (no sharp cut-off); inconclusive means no clear call, values can overlap the other calls; inactive means mostly above about 0.92.
# Experiment: chemical genetic growth profiling, strain panel (AID 1159580);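 further: tested at 20 µM; growth read once vehicle control cultures reached saturation at 30 °C; 1 = growth at the plate median or of vehicle wells; lower values mean less growth of the strain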
# Conditions: growth OD
# [1] = S. cerevisiae deletion strains, locus YAL013W, strain DEP1, hits give low values
# [2] = S. cerevisiae deletion strains, locus YBR229C, strain ROT2, hits give low values
# [3] = S. cerevisiae deletion strains, locus YDL101C, strain DUN1, hits give low values
# [4] = S. cerevisiae deletion strains, locus YDR150W, strain NUM1, hits give low values
# [5] = S. cerevisiae deletion strains, locus YEL061C, strain CIN8, hits give low values
# [6] = S. cerevisiae deletion strains, locus YGR078C, strain PAC10, hits give low values
# [7] = S. cerevisiae deletion strains, locus YGR229C, strain SMI1, hits give low values
# [8] = S. cerevisiae deletion strains, locus YHR030C, strain SLT2, hits give low values
# [9] = S. cerevisiae deletion strains, locus YHR087W, strain rtc3, hits give low values
# [10] = S. cerevisiae deletion strains, locus YJR043C, strain POL32, hits give low values
# [11] = S. cerevisiae deletion strains, locus YJR075W, strain HOC1, hits give low values
# [12] = S. cerevisiae deletion strains, locus YLR039C, strain RIC1, hits give low values
# [13] = S. cerevisiae deletion strains, locus YLR058C, strain SHM2 (second series), hits give low values
# [14] = S. cerevisiae deletion strains, locus YLR085C, strain ARP6, hits give low values
# [15] = S. cerevisiae deletion strains, locus YLR262C, strain YPT6, hits give low values
# [16] = S. cerevisiae deletion strains, locus YML094W, strain GIM5, hits give low values
# [17] = S. cerevisiae deletion strains, locus YMR219W, strain ESC1, hits give low values
# [18] = S. cerevisiae deletion strains, locus YMR263W, strain SAP30, hits give low values
# [19] = S. cerevisiae deletion strains, locus YMR307W, strain GAS1, hits give low values
# [20] = S. cerevisiae deletion strains, locus YNL153C, strain GIM3, hits give low values
# [21] = S. cerevisiae deletion strains, locus YNL298W, strain CLA4 (second series), hits give low values
# [22] = S. cerevisiae deletion strains, locus YNL322C, strain KRE1, hits give low values
# [23] = S. cerevisiae deletion strains, locus YNR030W, strain Alg12, hits give low values
# [24] = S. cerevisiae deletion strains, locus YPL055C, strain LGE1, hits give low values
# [25] = S. cerevisiae deletion strains, locus YPL241C, strain CIN2, hits give low values
# [26] = S. cerevisiae deletion strains, locus YPR135W, strain CTF4, hits give low values
smiles,measurement,setting,value
C=C1SC(Nc2cccc(C(F)(F)F)c2)=NC12CCCCC2,normalized growth,[1],0.999
same,normalized growth,[2],1.01
same,normalized growth,[3],1.01
same,normalized growth,"S. cerevisiae deletion strains, locus YDL134C, strain PPH21, hits give low values",1.03
same,normalized growth,[4],0.987
same,normalized growth,[5],1.01
same,normalized growth,[6],0.986
same,normalized growth,[7],0.999
same,normalized growth,[8],0.955
same,normalized growth,[9],0.99
same,normalized growth,[10],1.01
same,normalized growth,[11],0.995
same,normalized growth,[12],0.958
same,normalized growth,[13],0.987
same,normalized growth,[14],1.03
same,normalized growth,[15],0.971
same,normalized growth,[16],1.02
same,normalized growth,[17],0.999
same,normalized growth,[18],0.982
same,normalized growth,[19],0.937
same,normalized growth,[20],0.973
same,normalized growth,[21],0.985
same,normalized growth,[22],1.01
same,normalized growth,[23],1.01
same,normalized growth,[24],0.995
same,normalized growth,[25],1.01
same,normalized growth,[26],0.904
same,normalized growth,"S. cerevisiae strains, strain wild type, hits give low values",1
FC(F)(F)c1ccc(Cl)c(NC(=S)NN=C2CCCCCC2)c1,normalized growth,[1],0.989
same,normalized growth,[2],0.977
same,normalized growth,"S. cerevisiae deletion strains, locus YCL061C, strain MRC1, hits give low values",1.01
same,normalized growth,[3],1.07
same,normalized growth,[4],1.04
same,normalized growth,[5],0.89 (active)
same,normalized growth,[6],0.996
same,normalized growth,[7],0.948
same,normalized growth,[8],0.924
same,normalized growth,[9],0.956
same,normalized growth,[10],1.03
same,normalized growth,[11],1.02
same,normalized growth,"S. cerevisiae deletion strains, locus YKL190W, strain CNB1, hits give low values",0.891 (active)
same,normalized growth,[12],0.783 (active)
same,normalized growth,[13],0.99
same,normalized growth,[14],0.741 (active)
same,normalized growth,[15],0.883
same,normalized growth,[16],0.912
same,normalized growth,[17],0.984
same,normalized growth,[18],0.996
same,normalized growth,[20],1.02
same,normalized growth,[21],0.813 (active)
same,normalized growth,[22],0.989
same,normalized growth,[23],0.895
same,normalized growth,"S. cerevisiae deletion strains, locus YOL006C, strain TOP1, hits give low values",0.61 (active)
same,normalized growth,[24],0.949
same,normalized growth,[25],0.969
same,normalized growth,[26],1
FC(F)(F)c1ccc(N2CCc3ccccc3C2)c(NC(=S)Nc2cc(Cl)cc(Cl)c2)c1,normalized growth,"S. cerevisiae deletion strains, locus YAR019C, strain CDC15, hits give low values",0.972
same,normalized growth,"S. cerevisiae deletion strains, locus YBL105C, strain PKC1, hits give low values",0.981
same,normalized growth,"S. cerevisiae deletion strains, locus YBR135W, strain CKS1, hits give low values",0.978
same,normalized growth,"S. cerevisiae deletion strains, locus YBR136W, strain MEC1, hits give low values",0.997
same,normalized growth,"S. cerevisiae deletion strains, locus YBR160W, strain CDC28, hits give low values",0.989
same,normalized growth,"S. cerevisiae deletion strains, locus YDL017W, strain CDC7, hits give low values",0.982
same,normalized growth,"S. cerevisiae deletion strains, locus YDL028C, strain MPS1, hits give low values",0.987
same,normalized growth,[3],0.978
same,normalized growth,"S. cerevisiae deletion strains, locus YDL108W, strain KIN28, hits give low values",0.998
same,normalized growth,"S. cerevisiae deletion strains, locus YDL132W, strain cdc53, hits give low values",0.985
same,normalized growth,"S. cerevisiae deletion strains, locus YDL214C, strain PRR2, hits give low values",0.924
same,normalized growth,"S. cerevisiae deletion strains, locus YDR052C, strain DBF4, hits give low values",0.98
same,normalized growth,"S. cerevisiae deletion strains, locus YDR054C, strain cdc34, hits give low values",0.969
same,normalized growth,"S. cerevisiae deletion strains, locus YDR226W, strain ADK1, hits give low values",0.99
same,normalized growth,"S. cerevisiae deletion strains, locus YDR477W, strain SNF1, hits give low values",0.937
same,normalized growth,"S. cerevisiae deletion strains, locus YER123W, strain YCK3, hits give low values",0.908
same,normalized growth,"S. cerevisiae deletion strains, locus YER133W, strain GLC7, hits give low values",0.939
same,normalized growth,"S. cerevisiae deletion strains, locus YFL009W, strain cdc4, hits give low values",0.983
same,normalized growth,"S. cerevisiae deletion strains, locus YFL029C, strain CAK1, hits give low values",0.975
same,normalized growth,"S. cerevisiae deletion strains, locus YFR003C, strain YPI1, hits give low values",0.993
same,normalized growth,"S. cerevisiae deletion strains, locus YFR019W, strain FAB1, hits give low values",0.957
same,normalized growth,"S. cerevisiae deletion strains, locus YFR028C, strain CDC14, hits give low values",0.971
same,normalized growth,"S. cerevisiae deletion strains, locus YGR040W, strain KSS1, hits give low values",0.939
same,normalized growth,"S. cerevisiae deletion strains, locus YGR052W, strain FMP48, hits give low values",1.01
same,normalized growth,"S. cerevisiae deletion strains, locus YGR092W, strain DBF2, hits give low values",0.869
same,normalized growth,[8],1.15
same,normalized growth,"S. cerevisiae deletion strains, locus YHR079C, strain IRE1, hits give low values",1.06
same,normalized growth,"S. cerevisiae deletion strains, locus YHR082C, strain KSP1, hits give low values",1
same,normalized growth,"S. cerevisiae deletion strains, locus YHR205W, strain SCH9, hits give low values",0.962
same,normalized growth,"S. cerevisiae deletion strains, locus YIL147C, strain SLN1, hits give low values",0.993
same,normalized growth,"S. cerevisiae deletion strains, locus YJL095W, strain BCK1, hits give low values",1.02
same,normalized growth,"S. cerevisiae deletion strains, locus YJL128C, strain PBS2, hits give low values",0.968
same,normalized growth,"S. cerevisiae deletion strains, locus YJL157C, strain FAR1, hits give low values",0.908
same,normalized growth,"S. cerevisiae deletion strains, locus YJR016C, strain ILV3, hits give low values",0.985
same,normalized growth,"S. cerevisiae deletion strains, locus YJR066W, strain TOR1 (second series), hits give low values",0.899
same,normalized growth,"S. cerevisiae deletion strains, locus YJR066W, strain TOR1, hits give low values",1.02
same,normalized growth,"S. cerevisiae deletion strains, locus YKL048C, strain ELM1, hits give low values",0.963
same,normalized growth,"S. cerevisiae deletion strains, locus YKL067W, strain YNK1, hits give low values",0.931
same,normalized growth,"S. cerevisiae deletion strains, locus YKL101W, strain HSL1, hits give low values",0.959
same,normalized growth,"S. cerevisiae deletion strains, locus YKL193C, strain SDS22, hits give low values",0.974
same,normalized growth,"S. cerevisiae deletion strains, locus YKL203C, strain TOR2, hits give low values",1.02
same,normalized growth,"S. cerevisiae deletion strains, locus YLR113W, strain HOG1, hits give low values",1.03
same,normalized growth,"S. cerevisiae deletion strains, locus YLR133W, strain CKI1, hits give low values",0.936
same,normalized growth,"S. cerevisiae deletion strains, locus YLR403W, strain SFP1, hits give low values",0.945
same,normalized growth,"S. cerevisiae deletion strains, locus YML070W, strain DAK1, hits give low values",0.938
same,normalized growth,"S. cerevisiae deletion strains, locus YMR001C, strain CDC5, hits give low values",0.969
same,normalized growth,"S. cerevisiae deletion strains, locus YMR205C, strain PFK2 (second series), hits give low values",0.947
same,normalized growth,"S. cerevisiae deletion strains, locus YMR277W, strain FCP1, hits give low values",0.972
same,normalized growth,"S. cerevisiae deletion strains, locus YNL006W, strain LST8, hits give low values",0.984
same,normalized growth,"S. cerevisiae deletion strains, locus YNL020C, strain ARK1, hits give low values",0.934
same,normalized growth,"S. cerevisiae deletion strains, locus YNL161W, strain CBK1, hits give low values",0.978
same,normalized growth,"S. cerevisiae deletion strains, locus YNL183C, strain NPR1, hits give low values",1.03
same,normalized growth,"S. cerevisiae deletion strains, locus YNL207W, strain RIO2, hits give low values",0.979
same,normalized growth,"S. cerevisiae deletion strains, locus YNL222W, strain SSU72, hits give low values",0.979
same,normalized growth,"S. cerevisiae deletion strains, locus YNL307C, strain MCK1 (second series), hits give low values",0.941
same,normalized growth,"S. cerevisiae deletion strains, locus YOL078W, strain AVO1, hits give low values",0.976
same,normalized growth,"S. cerevisiae deletion strains, locus YOL136C, strain PFK27, hits give low values",0.956
same,normalized growth,"S. cerevisiae deletion strains, locus YOR061W, strain CKA2, hits give low values",0.908
same,normalized growth,"S. cerevisiae deletion strains, locus YOR119C, strain RIO1, hits give low values",0.98
same,normalized growth,"S. cerevisiae deletion strains, locus YOR231W, strain MKK1, hits give low values",1.01
same,normalized growth,"S. cerevisiae deletion strains, locus YOR329C, strain SCD5, hits give low values",0.985
same,normalized growth,"S. cerevisiae deletion strains, locus YPL031C, strain PHO85, hits give low values",0.929
same,normalized growth,"S. cerevisiae deletion strains, locus YPL153C, strain RAD53, hits give low values",0.931
same,normalized growth,"S. cerevisiae deletion strains, locus YPL204W, strain HRR25, hits give low values",0.939
same,normalized growth,"S. cerevisiae deletion strains, locus YPL209C, strain IPL1, hits give low values",0.982
same,normalized growth,"S. cerevisiae deletion strains, locus YPL256C, strain CLN2, hits give low values",1.07
same,normalized growth,"S. cerevisiae deletion strains, locus YPR025C, strain CCL1, hits give low values",0.967
same,normalized growth,"S. cerevisiae deletion strains, locus YPR106W, strain ISR1, hits give low values",0.982
same,normalized growth,"S. cerevisiae deletion strains, locus YPR111W, strain DBF20, hits give low values",0.985
same,normalized growth,"S. cerevisiae deletion strains, strain NNK1, hits give low values",0.991
same,normalized growth,"S. cerevisiae deletion strains, strain TSCII, hits give low values",0.972
COc1cc2c(cc1OC)[C@@H](c1ccccc1)CN(C)CC2,normalized growth,"S. cerevisiae deletion strains, locus YAL040C, strain CLN3, hits give low values",1
same,normalized growth,"S. cerevisiae deletion strains, locus YCL061C, strain MRC1 (second series), hits give low values",1.01
same,normalized growth,"S. cerevisiae deletion strains, locus YDR363W, strain ESC2, hits give low values",1.01
same,normalized growth,"S. cerevisiae deletion strains, locus YER002W, strain NOP16, hits give low values",1
same,normalized growth,[6],1.01
same,normalized growth,[11],1.01
same,normalized growth,[18],1.01
same,normalized growth,[19],1.01
same,normalized growth,"S. cerevisiae deletion strains, locus YNL128W, strain TEP1, hits give low values",1.01
same,normalized growth,[20],1.04
same,normalized growth,"S. cerevisiae deletion strains, locus YNL175C, strain NOP13, hits give low values",1
same,normalized growth,"S. cerevisiae deletion strains, locus YNL197C, strain WHI3, hits give low values",1
same,normalized growth,"S. cerevisiae deletion strains, locus YNL224C, strain SQS1, hits give low values",1
same,normalized growth,[22],1.01
same,normalized growth,"S. cerevisiae deletion strains, locus YOR083W, strain WHI5 (second series), hits give low values",1.02
same,normalized growth,[24],0.995
same,normalized growth,[25],1.01
